Most compounds without a hit are left out; they make up all but 4.1% or so of the library.
Rv3671c inh – inhibits the M. tuberculosis serine protease Rv3671c; inhibition, % at 5.96 µM; actives 0.048% (n = 320,000); P9WHR9; AID 2606; in the data active = inhibition above about 38%;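 note: extracellular domain of Rv3671c used as enzyme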
BH1578 lux ind – induces V. cholerae light production without autoinducers | V. cholerae BH1578 lux reporter, luminescence, 6 h | activation, % at 18.7 µM | actives 0.16% (n = 350,000); in the data active = activation mostly above about 9.7%, no sharp cut-off
UGM FP inh – inhibitors of M. tuberculosis UDP-galactopyranose mutase | P9WIQ1 | purified UGM, fluorescence polarization probe displacement | inhibition, % at 10 µM | actives 0.06% (n = 320,000) | AID 504406; in the data active = inhibition above about 10%, passing the limit was not always enough
GDH-TPI counter-1 – inhibits GDH-TPI coupling enzymes, artifact for Mtb FBA screen. GDH-TPI coupled enzyme counterscreen, NADH absorbance. inhibition, % at 4.8 µM. actives 1.2% (n = 360,000); in the data active = inhibition above about 30%
Mtb FBA inh – inhibitors of M. tuberculosis fructose-bisphosphate aldolase. inhibition, % at 1 µM. purified M. tuberculosis FBA, fluorescence read-out. AID 588726. P9WQA3. actives 2.3% (n = 360,000)
RecA intein inh – inhibitors of M. tuberculosis RecA intein splicing; P9WHJ3; actives 0.75% (n = 290,000); inhibition, % (concentration not given with the values); cell-free RecA intein splicing, fluorescence; AID 2221; in the data active = inhibition above about 30%
Target sequence (P9WHJ3 whole entry, looked up): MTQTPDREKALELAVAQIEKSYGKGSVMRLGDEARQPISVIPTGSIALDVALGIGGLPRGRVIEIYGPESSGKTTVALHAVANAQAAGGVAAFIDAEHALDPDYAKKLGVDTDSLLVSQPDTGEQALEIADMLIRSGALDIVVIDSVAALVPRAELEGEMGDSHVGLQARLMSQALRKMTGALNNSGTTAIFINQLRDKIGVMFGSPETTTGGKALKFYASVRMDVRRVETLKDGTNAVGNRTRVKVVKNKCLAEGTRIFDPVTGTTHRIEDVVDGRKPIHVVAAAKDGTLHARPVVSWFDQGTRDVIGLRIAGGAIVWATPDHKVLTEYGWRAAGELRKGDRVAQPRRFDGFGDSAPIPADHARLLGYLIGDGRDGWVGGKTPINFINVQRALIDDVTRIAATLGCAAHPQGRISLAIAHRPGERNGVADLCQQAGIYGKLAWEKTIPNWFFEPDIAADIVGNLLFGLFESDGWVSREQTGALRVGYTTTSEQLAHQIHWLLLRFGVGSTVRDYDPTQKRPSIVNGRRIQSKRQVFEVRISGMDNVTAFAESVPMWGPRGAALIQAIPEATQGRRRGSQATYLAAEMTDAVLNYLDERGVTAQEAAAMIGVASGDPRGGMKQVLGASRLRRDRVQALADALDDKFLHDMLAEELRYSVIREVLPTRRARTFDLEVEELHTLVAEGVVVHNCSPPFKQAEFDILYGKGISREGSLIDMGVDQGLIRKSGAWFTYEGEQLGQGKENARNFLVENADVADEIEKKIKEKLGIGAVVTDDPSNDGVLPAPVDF
Mtb FBA inh conf – confirmation of M. tuberculosis fructose-bisphosphate aldolase inhibitors | shares compounds with Mtb FBA inh | purified M. tuberculosis FBA, fluorescence read-out | inhibition, % at 1 µM | actives 78% (n = 5,600)
GDH-TPI counter-2 – GDH-TPI inhibition counter-screen for FBA inhibitors; shares compounds with Mtb FBA inh; GDH-TPI coupled enzyme counterscreen, fluorescence; inhibition, % at 1 µM; actives 81% (n = 5,600); AID 652141; in the data active = inhibition above about 10%
GDH-TPI dose – GDH-TPI dose response counter-screen for Mtb FBA; shares compounds with Mtb FBA inh; GDH-TPI coupled enzyme assay, fluorescence, artifact counterscreen; IC50, µM; actives 79% (n = 170); call rule not given here
Each line names hits and unclear results; the compound was inactive in the other large screens (follow-up assays come after a bar, where shown). Cut-off read from the data, not from the text of the source, unless noted: active = inhibition above about 27%; inactive = the rest.

CCc1nc2c(OCC(=O)c3ccc(Cl)cc3Cl)cccn2c1N(C)C(=O)COc1ccccc1	none (no result: Rv3671c inh, UGM FP inh, RecA intein inh)
CC(C)CCNc1nc2c(cc1C#N)COC(C)(C)C2	Mtb FBA inh 64 | Mtb FBA inh conf 192 | GDH-TPI counter-2 159
Fc1ccc(-c2nc3ccccc3[nH]2)cc1	none
COC(=O)c1ccc2ccn(CC(=O)NC3CCCCC3)c2c1	Mtb FBA inh 71 | Mtb FBA inh conf inactive | GDH-TPI counter-2 inactive
CCC(=O)[C@@]1(C)[C@H](C)C[C@H]2[C@@H]3CCC4=CC(=O)C=C[C@]4(C)[C@H]3[C@@H](O)C[C@@]21C	none (no result: RecA intein inh)
COc1ccc(Cl)cc1-c1nc(SCC(=O)NC(C)(C)C)n[nH]1	Mtb FBA inh 28.5 | Mtb FBA inh conf 100.2 | GDH-TPI counter-2 93.5
CC(C(=O)Nc1ccc(C#N)cc1)N(C)Cc1cccs1 (stereo unspecified)	Mtb FBA inh 77 | Mtb FBA inh conf 50 | GDH-TPI counter-2 40
CCCS(=O)(=O)NC(=O)C1(C)CCN(C(=O)c2oc3ccccc3c2C)C1 (stereo unspecified)	none (no result: Rv3671c inh, UGM FP inh, RecA intein inh)
COc1ccc(S(=O)(=O)NNC(=O)c2ccccc2-n2cccc2)cc1	none
Cc1ccc(NC(=O)CCCn2nc(C)c3c(C)n(-c4ccccc4)nc3c2=O)c(Cl)c1	none
CCCNC(=O)c1oc2ccc3c(c2c1C)C(O)CC(C)(C)O3 (stereo unspecified)	Mtb FBA inh 49.0 (no result: Rv3671c inh) | Mtb FBA inh conf inactive | GDH-TPI counter-2 inactive
Cc1ccc2[nH]c3c(c2c1)CCCC3NC(=O)CCl (stereo unspecified)	none
Cc1c(C)c2c(OCC(=O)NCc3ccco3)cc3c(c2oc1=O)CCC(C)(C)O3	Mtb FBA inh 33.5 | Mtb FBA inh conf active | GDH-TPI counter-2 active
Cc1cc(=O)oc2c3c(ccc12)OC/C3=N/N	Mtb FBA inh 94.4 | Mtb FBA inh conf active | GDH-TPI counter-2 active
CCO[C@H]1c2c(ccc3ccc(=O)oc23)OC(C)(C)[C@@H]1O	Mtb FBA inh 59 (no result: RecA intein inh) | Mtb FBA inh conf 137 | GDH-TPI counter-2 96
Cc1cc(OC(=O)c2cccc(Br)c2)c([N+](=O)[O-])c(=O)[nH]1	none (no result: BH1578 lux ind)
Cc1cccc(C)c1NC(=O)CN(C)C(=O)CC1OC(=O)c2ccccc21 (stereo unspecified)	none
COc1cccc(OCC(=O)NNC(=O)c2ccc3ccccc3c2O)c1	Mtb FBA inh 29 (no result: Rv3671c inh, UGM FP inh) | Mtb FBA inh conf active | GDH-TPI counter-2 active
CCCCC(CC)Cn1c2nc3ccccc3nc2c2c(=N)oc(C)nc21 (stereo unspecified)	none (no result: Rv3671c inh, BH1578 lux ind, UGM FP inh, GDH-TPI counter-1, Mtb FBA inh)
O=C(NC1CCCN(Cc2ccc(Cl)cc2)C1)c1cnc2ccccn2c1=O (stereo unspecified)	Mtb FBA inh 54.9 | Mtb FBA inh conf 117.6 | GDH-TPI counter-2 81.6
Cc1ccc(-n2nc(C)c3c2OC(N)=C(C#N)C3c2ccncc2)cc1 (stereo unspecified)	none (no result: RecA intein inh)
CC1=CC(c2ccc(Cl)cc2)n2nc(NC(=O)CCCC(=O)O)nc2N1 (stereo unspecified)	Mtb FBA inh 75.0 | Mtb FBA inh conf 58.9 | GDH-TPI counter-2 45.1
COc1ccc(Cn2nnnc2C(CC(C)C)N2CCN(c3ccccc3)CC2)cc1 (stereo unspecified)	Mtb FBA inh 54.8 | Mtb FBA inh conf inactive | GDH-TPI counter-2 inactive | GDH-TPI dose inactive
Cc1ccc2c(CN3C(=O)NC(C)(c4ccc5c(c4)OCO5)C3=O)cc(=O)oc2c1 (stereo unspecified)	none
CCn1cc(/C=C(\NC(=O)c2ccccc2Cl)C(=O)N2CCOCC2)c2ccccc21	none
Cc1ccc(S(=O)(=O)NNC(=O)c2ccccc2-n2cccc2)cc1	Mtb FBA inh 32 | Mtb FBA inh conf 57 | GDH-TPI counter-2 52
COc1ccccc1C1=NC(c2ccccc2)CN1c1ccccc1 (stereo unspecified)	Mtb FBA inh 102 | Mtb FBA inh conf 89 | GDH-TPI counter-2 63
CC(C)OCCCn1c(=N)c(C(N)=S)cc2c(=O)n3ccccc3nc21	Mtb FBA inh 70.9 | Mtb FBA inh conf 91.9 | GDH-TPI counter-2 81.1
Cc1ccc(-c2cn3nc(C)c(C)nc3n2)cc1	Mtb FBA inh 34 | Mtb FBA inh conf inactive | GDH-TPI counter-2 inactive
COc1ccc(CNC(=O)COc2cc(O)c3c(c2)OC(C)(C)CC3=O)cc1	none
O=C1CCC(=O)c2ccc3c4c(ccc1c24)CC3	GDH-TPI counter-1 32, Mtb FBA inh 42 (no result: Rv3671c inh, UGM FP inh, RecA intein inh) | Mtb FBA inh conf inactive | GDH-TPI counter-2 inactive | GDH-TPI dose 3.6
CCCc1cc(=O)oc2cc(C)cc(OCC(=O)NCc3ccncc3)c12	Mtb FBA inh 61 | Mtb FBA inh conf 53 | GDH-TPI counter-2 41
COc1cccc2sc(Nc3nnc(-c4ccc(F)cc4)o3)nc12	GDH-TPI counter-1 40, Mtb FBA inh 49 | Mtb FBA inh conf active | GDH-TPI counter-2 active
COc1ccc2nc(C)cc(SCC(=O)NNC(=O)COc3ccccc3)c2c1	none
Cc1ccc(N=C2NC(=O)/C(=C/c3cccnc3)S2)cc1C	none
C#CCOC(=O)CCCN1C(=O)c2cccc3cccc(c23)C1=O	Mtb FBA inh 32 (no result: Rv3671c inh, UGM FP inh, RecA intein inh) | Mtb FBA inh conf 156 | GDH-TPI counter-2 121
CN1CCN(CCNC(=O)c2ccc3nc(-c4ccc(F)cc4)c(-c4ccc(F)cc4)nc3c2)CC1	Mtb FBA inh 57.8 | Mtb FBA inh conf inactive | GDH-TPI counter-2 inactive | GDH-TPI dose 3.36
CCc1nc2ccc(C(=O)Nc3ccc(OC)c(OC)c3)cn2c1N(C)Cc1nccs1	none (no result: Rv3671c inh, UGM FP inh, RecA intein inh)
COc1ccc(/C=C2/CSC/C(=C/c3ccc(OC)c(OC)c3)C2=O)cc1OC	none (no result: Rv3671c inh, UGM FP inh, RecA intein inh)
Cc1ccc(Nc2nnc(-c3ccccc3N)o2)cc1C	Mtb FBA inh 49.0 | Mtb FBA inh conf inactive | GDH-TPI counter-2 inactive | GDH-TPI dose 3.15
O=S1(=O)CCN(C2CCCCCCC2)CC1	none (no result: Rv3671c inh, UGM FP inh, RecA intein inh)
N#Cc1c(-c2ccco2)cc(-c2ccccc2)[nH]c1=O	Mtb FBA inh 77.8 | Mtb FBA inh conf 79.9 | GDH-TPI counter-2 67.9
CCOC(=O)C1(Cc2cccc(OC)c2)CCCN(C(=O)CCN2CCCO2)C1 (stereo unspecified)	none
CC1(Cc2cc(Cl)ccc2C(F)(F)F)C(=O)Nc2cc(-c3ccccc3Cl)ccc21 (stereo unspecified)	none (no result: Rv3671c inh, UGM FP inh, RecA intein inh)
Cc1onc(-c2ccccc2Cl)c1C(=O)Nc1nnc(-c2ccc(Cl)cc2Cl)s1	Mtb FBA inh 62.1 | Mtb FBA inh conf 67.7 | GDH-TPI counter-2 56.8
CC(C)N1CCN(C2CSCCSC2)CC1CCO (stereo unspecified)	Mtb FBA inh 52.4 | Mtb FBA inh conf active | GDH-TPI counter-2 active
O=C(COC(=O)C1CC2CCCC(C1)C2=O)Nc1ccc(Cl)cn1 (stereo unspecified)	none (no result: UGM FP inh, RecA intein inh)
CCN(C[C@H]1N[C@@](C)(C(=O)OC)[C@H]2C(=O)N(C)C(=O)[C@@H]12)S(=O)(=O)c1ccc(C(F)(F)F)cc1	none (no result: RecA intein inh)

Screening results deposited in PubChem BioAssay by several laboratories.
